# Reference: the supplement of paper PMC4466236
# Over roughly 33,000 sequences, “E-score (dimensionless, -0.5 to 0.5)” has its median near -0.058; the highest 2% begin near 0.35. This excerpt belongs to a sample that is enriched for the highest values.
# Test system: MvaT
# Assay: PBM 8-mer E-score (mean of HK and ME arrays) (E-score (dimensionless, -0.5 to 0.5)); higher = stronger relative binding preference
# Protocol: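 Protein binding microarray: GST-tagged full-length MvaT (P. aeruginosa PAO1) bound to two universal double-stranded 60-mer arrays (ME and HK), each with a constant 25-mer primer and a variable 35-mer region covering all 8-mers. The 8-mer E-score (rank-based, range -0.5 to 0.5, >0.45 = specific binding) is the mean of the two arrays.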
row,Sequence,PBM 8-mer E-score
1,CGAATATC,0.0677
2,CACATAAA,0.179
3,AACTTTCG,0.255
4,TACTAATA,0.357
5,GGCCAGAA,-0.026
6,CACTTAGC,-0.0629
7,ACAACTTG,0.237
8,GTATACTA,0.373
9,AGTAATGA,0.165
10,GATAATGA,0.225
11,ATAAAATG,0.249
12,CCTACCTC,-0.226
13,AGCGTCAT,-0.205
14,ATAAGTTA,0.441
15,GATAAACA,0.278
16,CAATATTC,0.226
17,ATTAAGAG,0.297
18,CCTGGTAA,-0.0325
19,GATTGTAA,0.109
20,CCTATACA,0.116
21,AGTAATAC,0.297
22,AGATATGG,0.00259
23,AGGCCTAT,-0.235
24,AGTTATGC,0.246
25,AACTTCAG,0.158

row,Sequence,PBM 8-mer E-score
1,CAAAGTAG,0.0209
2,CGTAAATA,0.236
3,CTAATGCA,-0.0396
4,TACACATA,0.242
5,CAATATCC,0.127
6,TAATATGA,0.354
7,ATAATATA,0.475
8,ACTAGTAT,0.357
9,CAATATGC,0.0377
10,ATATACAC,0.336
11,AATTAGGG,0.137
12,CACAATAA,0.351
13,GTATTTGA,0.319
14,AATAATCG,0.309
15,AACATTTG,0.103
16,AACTTATA,0.415
17,AGAATAAA,0.255
18,GGTATAAC,0.226
19,AAAGTTCA,0.322
20,AAGCTCTA,-0.217
21,ATGCATGA,-0.142
22,ATAATTTG,0.298
23,AGTCATTA,0.14
24,TAGTTATA,0.402
25,ATTTATAA,0.459

row,Sequence,PBM 8-mer E-score
1,ATTAATCC,0.332
2,GGCGTGTA,-0.134
3,AGTATACC,0.234
4,ATAATTGA,0.338
5,CAGGTGTC,-0.277
6,AAATTTGA,0.189
7,ACAACTGA,0.0852
8,AAGAGACT,-0.04
9,TCTATAAA,0.103
10,GCTATACA,0.135
11,ACTAATAC,0.247
12,AATAATCA,0.259
13,ACTGTGAC,0.0208
14,CAGATATA,0.237
15,GACGCAGC,-0.356
16,ATAATGAT,0.275
17,ACCCAATC,-0.0955
18,ATTAATGG,0.262
19,GGCGATAA,0.137
20,AAGGCAAC,0.0918
21,ATAACTTA,0.429
22,ATATTTCA,0.329
23,AGCCTATA,0.179
24,TACAATAA,0.328
25,CGTTAGCA,-0.0988

row,Sequence,PBM 8-mer E-score
1,CTATTACA,0.267
2,AAGCAGGT,0.0586
3,AAGTTTGA,0.289
4,AGTCCACT,-0.0256
5,ACTTATTC,0.229
6,GACTTTGC,0.127
7,AGAATAAG,0.252
8,ACTAATGA,0.138
9,AAAGTTAG,0.353
10,GACGACGA,0.0375
11,CAATTAAA,0.305
12,TAAGTTAA,0.426
13,ATTTAAGA,0.239
14,CAATATCA,0.304
15,CTCATATC,-0.0618
16,AGGTGCAT,-0.0802
17,ACAGACTA,0.136
18,CTGAGCAA,-0.0891
19,TCTATTAA,0.285
20,GGTCGTTA,-0.0413
21,ATTAAAGG,0.156
22,CAATTCTA,0.109
23,CCGGCCTA,-0.174
24,GAGTAATA,0.287
25,ATATTAAG,0.446

row,Sequence,PBM 8-mer E-score
1,GATATCAA,0.25
2,GTTTATGA,0.208
3,TATCGAAA,0.144
4,CGACTCAA,-0.0083
5,CAATAAAA,0.286
6,ACTATTTC,0.201
7,GACTTTAA,0.262
8,CGCTGGAA,-0.092
9,ATTAATGA,0.363
10,GCCGCGTA,-0.0692
11,CAAATATA,0.433
12,ACATACAT,0.275
13,AATATGTA,0.365
14,ATATTACA,0.386
15,AAAAAATG,0.0805
16,CAATAATA,0.418
17,GCTAATTA,0.352
18,TACATACA,0.301
19,AGAATTTA,0.262
20,AAAGTAAA,0.306
21,AAAACTTC,0.149
22,CGATAATA,0.301
23,CCGAGCGC,-0.231
24,AAGGAATG,0.0374
25,GATATGTA,0.282

row,Sequence,PBM 8-mer E-score
1,CTTTATTC,0.209
2,AAATATGC,0.305
3,AATTAAGG,0.37
4,ATTATATA,0.47
5,GCGTATAA,0.201
6,AACAATAC,0.254
7,ACTAAAAT,0.39
8,AGATCTCG,-0.173
9,TACGTGCA,0.0131
10,ACAAGGTA,-0.0731
11,AGGACGTA,-0.138
12,AGCAGGCC,-0.328
13,AACTTAAG,0.333
14,ATGAATAA,0.368
15,ATAAGTAG,0.341
16,ATTATTCG,0.378
17,TTGTACAA,0.161
18,ACATATAT,0.47
19,GTTTTTCA,0.0388
20,CGCGTGAA,0.0803
21,TCCTTCCA,-0.27
22,TAACTAAA,0.312
23,ACAGATAC,0.102
24,AGGGATGC,-0.182
25,AATCCACA,0.139

row,Sequence,PBM 8-mer E-score
1,GAATAAAA,0.354
2,GCCACACC,-0.0459
3,TCCCAACA,0.111
4,TAATTATA,0.462
5,AGTTTAAA,0.378
6,GGCGTCCA,-0.193
7,ACTATACA,0.241
8,GCATTAAC,0.114
9,CTAATTTC,0.0429
10,TAAATGTA,0.359
11,CCTTCAAA,-0.128
12,CTAATAAA,0.349
13,ACTGATAA,0.209
14,CCGTTCGC,-0.222
15,ACATTTAA,0.388
16,CAATTATC,0.264
17,CATTATGA,0.214
18,CAACTTAA,0.31
19,GGACGTTA,-0.103
20,AGATATCA,0.194
21,GTTTACTA,0.147
22,ATGACATG,-0.0134
23,CTATAAAC,0.223
24,GGAATAAA,0.289
25,AAACATAT,0.361

row,Sequence,PBM 8-mer E-score
1,GTTATAAA,0.345
2,ACTTGGTA,-0.109
3,TCTCCTCA,-0.177
4,GGGCGCTA,-0.265
5,CCGTGCCC,-0.184
6,ATTATTTA,0.44
7,ACGCACTC,-0.0389
8,CTTATAGA,0.0191
9,AAATATTC,0.363
10,TGGCGACA,-0.132
11,TATTGTAA,0.379
12,AACATAAA,0.286
13,GCACATTA,0.19
14,GAGATTAC,0.135
15,AACAAAAA,0.239
16,AACTTCAA,0.345
17,AAAATATA,0.43
18,TAGAAAAA,0.0922
19,GAATATGC,0.119
20,CTATATTA,0.454
21,AAGTTTAA,0.357
22,CAGTTCAA,0.0238
23,TATAAGGA,0.348
24,GCAAGTTA,0.34
25,ACAATATG,0.262

row,Sequence,PBM 8-mer E-score
1,GCCGTCAC,-0.163
2,AGTTAATC,0.169
3,GCGCCACC,-0.15
4,ATCATTCC,-0.0603
5,ATTTTATA,0.366
6,AGTAAATG,0.175
7,ATATTAGA,0.407
8,GGTGCGCA,-0.0657
9,CTAAATAA,0.365
10,ATAATCTC,0.337
11,CAATGAGA,-0.0714
12,ATTATCAC,0.24
13,CAAACTAA,0.376
14,AAGCCGCT,-0.232
15,AAGTATTC,0.161
16,AGTTATAG,0.316
17,AAAAAGTC,0.17
18,AGACAGGA,-0.156
19,TGATAAAA,0.258
20,TAACTTAA,0.406
21,AAATACAA,0.33
22,AACTGGGG,-0.149
23,GAATGCGA,0.0642
24,GTATAACA,0.3
25,TGATACAA,0.145

row,Sequence,PBM 8-mer E-score
1,AGAGCGCG,-0.146
2,CGATACGC,-0.172
3,TAACATTA,0.374
4,AGTAGACA,-0.00875
5,GCAATTAC,0.169
6,CATTATTC,0.363
7,CCCTTCAG,-0.27
8,AAGGTGGG,-0.155
9,GGTATGAC,-0.144
10,AGCACAAA,0.0677
11,ACAGTTAT,0.305
12,AACAATTA,0.391
13,ACATTATG,0.249
14,ATTAACAG,0.334
15,CTAATAAC,0.326
16,AATAATGA,0.361
17,CCTAATAC,0.104
18,AATTACGT,0.263
19,CAACCATA,0.0988
20,AACATTAA,0.397
21,CTCAAGGA,-0.151
22,CCGGGAGG,-0.293
23,CGATAGTC,-0.0515
24,CTCGTCGC,-0.208
25,ATTCTTGC,0.0322

row,Sequence,PBM 8-mer E-score
1,ATCTAGCA,0.152
2,GAATTATC,0.147
3,AAATTTAG,0.238
4,CTGTTAAC,0.141
5,ATCTATAG,0.146
6,AATTATCT,0.296
7,ATAACTTC,0.351
8,GTATTCTA,0.112
9,ATAATGCA,0.36
10,AAATTATA,0.45
11,AAGAATAT,0.316
12,ATGTGGGA,0.0305
13,ATGCGCGG,-0.207
14,AGTATGTG,0.209
15,CAGTGGAC,0.0119
16,GATTCTGC,-0.159
17,AATAACCG,0.367
18,AACTGTGG,-0.0417
19,GAATTTAA,0.264
20,ATCTGGAC,-0.0431
21,CTATTAAA,0.283
22,GTTTTATA,0.243
23,ATAATAAA,0.451
24,CAGTTATC,0.131
25,GCGTCAGA,-0.131

row,Sequence,PBM 8-mer E-score
1,CAATAAAG,0.252
2,GACTAGTC,-0.0899
3,AGCTGAGC,-0.262
4,AATATTGT,0.355
5,GCCTCGTA,-0.109
6,GAAATACA,0.0961
7,AAAGACGT,0.0386
8,ATCTTGCC,0.0286
9,AGGCTTAG,-0.104
10,AATACATT,0.374
11,GTCTTATA,0.325
12,CGTTTTGC,0.0694
13,TCATTAAA,0.228
14,CACAAATA,0.338
15,ATAACAAC,0.228
16,AGTATTTG,0.308
17,ATAAATAG,0.358
18,ATACATCA,0.192
19,CACATATC,0.178
20,ATAAACTC,0.269
21,CCCACACC,0.0355
22,AAGGAGTC,-0.047
23,AACTAATT,0.401
24,ATATTCTA,0.348
25,ATTAATTA,0.461

row,Sequence,PBM 8-mer E-score
1,TGTTTTAA,0.302
2,ATTAAAAT,0.29
3,ACTTAAGT,0.314
4,ACTTTAAA,0.404
5,TATTTAGA,0.308
6,AGATATAT,0.46
7,TAAATCAA,0.341
8,ACAACAAT,0.372
9,CAGCAAAC,0.014
10,GATTAATC,0.317
11,ACTTAGAG,0.106
12,ATTTATTC,0.295
13,TATACAAA,0.392
14,AAAGACCC,-0.224
15,AATTAGAT,0.284
16,TATTTACA,0.374
17,TGAATAAA,0.268
18,GAACTTTA,0.346
19,AGGGCCCG,-0.227
20,GTACATTA,0.308
21,AGTACAGG,0.0418
22,ACAATTAT,0.378
23,ATTAATGC,0.341
24,GTAAATTA,0.391
25,ACAGGAAA,0.0933

row,Sequence,PBM 8-mer E-score
1,GAGGGATA,-0.0756
2,ATGGAGTA,0.0119
3,ACCTCTAC,-0.178
4,GATCAATA,0.152
5,TATTCTGA,0.132
6,TAATTAAA,0.447
7,TGATTAAA,0.27
8,TATAAAGA,0.327
9,ATTTGTTG,0.172
10,CGGTTTCC,-0.194
11,ATTTCGTC,0.0525
12,CGTTATAC,0.21
13,AGTGGGCA,0.0126
14,AACCCGTC,-0.0101
15,AAATGGTC,-0.0709
16,CATGGAGC,-0.21
17,AACGGGCA,-0.142
18,TCCTACGA,-0.0392
19,AGTGCCGG,-0.0286
20,CTATGCAG,-0.146
21,GTTAATGA,0.264
22,CGTAATAA,0.398
23,GATATTGA,0.228
24,GATAATTA,0.419
25,AACATATG,0.254
